Values joined by “and” are separate entries in the source; they are usually repeats but may differ in a detail not shown here. Identical values can stand only once. Inconclusive results are not listed. A call without a number means that no potency is given here. Where a structure was tested more than once in an assay, its records may differ in their call. Active and inactive are the calls of the source. The call rests on the fitted dose curve; in most records, active means well fitted curve in the direction sought with a large enough effect in the repeat runs; inconclusive means weak or mixed curves; inactive means no such curve, though single readings can be large; an effect the other way counts as inactive or inconclusive.
What was measured:
[1] = Caspase-3/7 induction in HepG2 cells by small molecules, qHTS assay (AID 1346978); further: nearly all actives have a fitted effect of over 15% in size
Outline: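 Wild-type HepG2 cells (2,000/well) were settled 5 h at 37 C, 5% CO2, then exposed to compounds in DMSO for 17 h. Caspase-3/7 activity was read by luminescence 30 min after adding Caspase-Glo 3/7 reagent at room temperature.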

[2] = Caspase-3/7 induction in CHO-K1 cells by small molecules, qHTS cell viability counter screen (AID 1346979); further: nearly all actives have a fitted effect of over 35% in size; further: potency means the concentration at half of the fitted maximal effect
Outline: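 Cells (CHO-K1, wild type) are plated at 1,500 per well and incubated 5hr. Test compounds in DMSO are then pinned in, followed by 16hr at 37C and 5% CO2. Viability is read by CellTiter-Fluor fluorescence after 1hr.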

[3] = Caspase-3/7 induction in CHO-K1 cells by small molecules, qHTS assay (AID 1346980); further: nearly all actives have a fitted effect of over 15% in size; further: potency means the concentration at half of the fitted maximal effect
Outline: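 Wild-type cells were seeded at 1,500 per well and settled 5 hr at 37 C, 5% CO2, then exposed to DMSO-dissolved compounds for 17 hr. Caspase-Glo 3/7 reagent was added, and luminescence was read after 30min at room temperature.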

[4] = Caspase-3/7 induction in HepG2 cells by small molecules, qHTS cell viability counter screen (AID 1346981); further: series mostly up to about 92 µM; nearly all actives have a fitted effect of over 30% in size
Outline: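 Wild-type HepG2 cells (2,000/well) were allowed to settle for 5 hr at 37 C, 5% CO2, then dosed with compounds in DMSO by pin transfer. After 16 hr at 37 C, CellTiter-Fluor was added and fluorescence read 1 hr later.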

[5] = biological target: Nuclear receptor subfamily 1 group I member 2 (Homo sapiens) (UniProt O75469); assay: Human pregnane X receptor (PXR) small molecule agonists, qHTS assay (AID 1346982); further: nearly all actives have a fitted effect of over 35% in size; further: potency means the concentration at half of the fitted maximal effect
Sequence of Nuclear receptor subfamily 1 group I member 2 (Homo sapiens) (O75469 whole entry, looked up): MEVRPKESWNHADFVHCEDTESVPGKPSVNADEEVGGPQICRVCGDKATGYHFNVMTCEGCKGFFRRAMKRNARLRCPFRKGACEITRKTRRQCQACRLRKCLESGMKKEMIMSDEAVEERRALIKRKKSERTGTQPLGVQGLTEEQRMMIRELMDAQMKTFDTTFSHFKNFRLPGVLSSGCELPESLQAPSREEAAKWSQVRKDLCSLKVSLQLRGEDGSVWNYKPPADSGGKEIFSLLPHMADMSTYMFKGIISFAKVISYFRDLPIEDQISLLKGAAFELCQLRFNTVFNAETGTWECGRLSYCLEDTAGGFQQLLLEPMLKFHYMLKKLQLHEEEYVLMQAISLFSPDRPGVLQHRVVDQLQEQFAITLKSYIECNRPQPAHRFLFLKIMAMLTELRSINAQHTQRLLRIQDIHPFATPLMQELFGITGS
Outline: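 PXR-Luc HepG2 cells (CYP3A4 promoter-driven luciferase) were seeded in medium with 5% charcoal-stripped FBS, left 5 hr at 37 C, then exposed to compounds in DMSO for 24 hr. Luminescence was read after ONE-Glo addition.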

[6] = biological target: Cytochrome P450 2D6 (Homo sapiens) (UniProt P10635); assay: Cytochrome P450 Family 2 Subfamily D Member 6 (CYP2D6) small molecule antagonists: luciferase reporter qHTS assay (AID 1671196); further: nearly all actives have a fitted effect of over 50% in size; further: potency means the concentration at half of the fitted maximal effect
Sequence of Cytochrome P450 2D6 (Homo sapiens) (P10635 whole entry, looked up): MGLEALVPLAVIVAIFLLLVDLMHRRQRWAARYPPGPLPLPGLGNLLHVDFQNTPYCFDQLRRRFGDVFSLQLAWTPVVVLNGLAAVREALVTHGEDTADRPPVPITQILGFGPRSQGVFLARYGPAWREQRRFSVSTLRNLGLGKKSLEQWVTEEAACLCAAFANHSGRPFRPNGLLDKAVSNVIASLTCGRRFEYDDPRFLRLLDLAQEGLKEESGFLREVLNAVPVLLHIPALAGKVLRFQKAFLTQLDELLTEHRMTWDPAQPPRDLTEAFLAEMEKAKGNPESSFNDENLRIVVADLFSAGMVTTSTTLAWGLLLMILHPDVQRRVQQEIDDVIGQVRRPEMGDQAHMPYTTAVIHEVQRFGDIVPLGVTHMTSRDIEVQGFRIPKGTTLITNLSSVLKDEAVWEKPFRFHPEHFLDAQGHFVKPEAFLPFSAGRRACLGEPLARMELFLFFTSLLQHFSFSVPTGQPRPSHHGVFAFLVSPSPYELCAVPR
Outline: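 CYP2D6 enzyme–substrate mix was held with compound for 10 min at room temperature, then NADPH regeneration solution was added and the reaction ran 1 h at room temperature. Luciferin product was detected by luminescence after 20 min with detection reagent.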

[7] = biological target: Cytochrome P450 2C19 (Homo sapiens) (UniProt P33261); assay: Cytochrome P450 Family 2 Subfamily C Member 19 (CYP2C19) small molecule antagonists: luciferase reporter qHTS assay (AID 1671197); further: nearly all actives have a fitted effect of over 65% in size; further: potency means the concentration at half of the fitted maximal effect
Sequence of Cytochrome P450 2C19 (Homo sapiens) (P33261 whole entry, looked up): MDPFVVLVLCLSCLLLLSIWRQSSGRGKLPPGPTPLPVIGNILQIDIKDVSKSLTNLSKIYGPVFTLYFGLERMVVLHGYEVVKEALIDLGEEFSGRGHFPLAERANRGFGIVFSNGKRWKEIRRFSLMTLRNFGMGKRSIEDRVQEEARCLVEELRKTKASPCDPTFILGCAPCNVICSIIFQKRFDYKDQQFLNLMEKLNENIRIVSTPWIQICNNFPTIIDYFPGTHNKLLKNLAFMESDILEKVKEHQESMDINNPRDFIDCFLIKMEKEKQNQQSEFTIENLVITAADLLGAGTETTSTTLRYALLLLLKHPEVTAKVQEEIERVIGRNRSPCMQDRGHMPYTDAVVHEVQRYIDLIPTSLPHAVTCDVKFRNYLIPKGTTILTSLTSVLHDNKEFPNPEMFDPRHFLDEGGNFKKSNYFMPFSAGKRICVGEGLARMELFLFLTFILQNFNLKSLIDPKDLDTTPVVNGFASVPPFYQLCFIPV
Outline: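 Luminescent readout of CYP2C19 activity: luciferin product detected 20 min after adding detection reagent. Before that, compound and enzyme-substrate mix preincubated 10 min at room temperature; NADPH-regenerating system started a 1 h, 37C reaction. Ketoconazole as positive control.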

Row | SMILES | Potency [1] | Potency [2] | Potency [3] | Potency [4] | Potency [5] | Potency [6] | Potency [7]
1 | C=C(C)CC(C)(C)C | inactive | inactive | inactive | inactive | inactive | inactive | inactive
2 | CC(=O)OCc1ccc2c(c1)OCO2 | inactive | inactive | inactive | inactive | inactive | inactive | 35.7 µM (active) and 31.7 µM (active)
3 | CC(C)c1ccc(C(C)C)cc1 | inactive | inactive | inactive | inactive | inactive | inactive | inactive
4 | NC(N)=S | inactive | inactive | inactive | inactive | inactive | inactive | 39.1 µM (active)
5 | CN1CCCC1=O | inactive | inactive | inactive | inactive | 63.2 µM (active) and inactive | inactive | inactive
6 | CCCCCCCCCCCCCC(=O)O | inactive | inactive | inactive | inactive | inactive | inactive | inactive
7 | Cc1nnc(NS(=O)(=O)c2ccc(N)cc2)s1 | inactive | inactive | inactive | inactive | inactive | inactive | 39.8 µM (active)
8 | CC1=CC(=O)CC(C)(C)C1 | inactive | inactive | inactive | inactive | 62.9 µM (active) and inactive | inactive | 18.4 µM (active) and inactive
9 | CCCN(CCC)C(=O)SCC | inactive | inactive | inactive | inactive | inactive | inactive | inactive
10 | COc1cc(NC(=O)CC(C)=O)c(OC)cc1Cl | inactive | inactive | inactive | inactive | 68.9 µM (active) and 24.3 µM (active) | 79.6 µM (active) | 40.1 µM (active) and 39.9 µM (active)
11 | CC(O)CNCC(C)O (stereo not drawn) | inactive | inactive | inactive | inactive | 61.5 µM (active) and inactive | inactive | 20.1 µM (active) and 71 µM (active)
12 | NC(=O)NC(N)=O | inactive | inactive | inactive | inactive | inactive | inactive | inactive
13 | COC(=O)OC | inactive | inactive | inactive | inactive | inactive | inactive | inactive
14 | CC/C=C(\C(=O)N[C@@H]1C(=O)N2C(C(=O)OCOC(=O)C(C)(C)C)=C(COC(N)=O)CS[C@H]12)c1csc(N)n1 | inactive | inactive | inactive | inactive | inactive | inactive | 19.5 µM (active)
15 | C[n+]1ccn(CCO)c1 | inactive | inactive | inactive | inactive | inactive | inactive | inactive
16 | CC(=O)OC/C=C(\C)CCC=C(C)C | inactive | inactive | inactive | inactive | inactive | inactive | inactive and 39.9 µM (active)

Row | SMILES | Potency [1] | Potency [2] | Potency [3] | Potency [4] | Potency [5] | Potency [6] | Potency [7]
17 | O=C1C(N(CO)C(=O)NCO)N(CO)C(=O)N1CO (stereo not drawn) | inactive | inactive | inactive | inactive | inactive | inactive | inactive
18 | C=CC(C)(C)C | inactive | inactive | inactive | inactive | inactive | inactive | inactive
19 | CC(C=O)Cc1ccc(C(C)(C)C)cc1 (stereo not drawn) | inactive | inactive | inactive | inactive | inactive | inactive | inactive
20 | Cc1cccc(C)c1[N+](=O)[O-] | inactive | inactive | inactive | inactive | inactive | inactive | inactive
21 | CC(=O)OCCC(C)C | inactive | inactive | inactive | inactive | inactive | inactive | 79.7 µM (active)
22 | Oc1ccc(Cc2ccccc2O)cc1 | inactive | inactive | inactive | inactive | 61.9 µM (active) | inactive | 36 µM (active) and 39.9 µM (active)
23 | COc1ccccc1[N+](=O)[O-] | inactive | inactive | inactive | inactive | inactive | inactive | inactive and 35.6 µM (active)
24 | CC(C)(CO)CO | inactive | inactive | inactive | inactive | inactive | inactive | inactive
25 | O=C(Cl)c1ccc(C(=O)Cl)cc1 | inactive | inactive | inactive | inactive | inactive | inactive | inactive
26 | O=C(O)C1=NN(c2ccc(S(=O)(=O)O)cc2)C(=O)C1 | inactive | inactive | inactive | inactive | inactive | inactive | 35.6 µM (active)
27 | COc1c(Cl)ccc(Cl)c1C(=O)O | inactive | inactive | inactive | inactive | inactive | inactive | inactive
28 | CCCCC(=O)O | inactive | inactive | inactive | inactive | inactive | inactive | inactive
29 | OC1CCCCC1 | inactive | inactive | inactive | inactive | inactive | inactive | inactive
30 | CC(=O)c1nccs1 | inactive | inactive | inactive | inactive | inactive | inactive | 26.1 µM (active) and inactive
31 | COc1ccc([C@@H]2CC(=O)c3c(O)cc(O[C@@H]4O[C@H](CO[C@@H]5O[C@@H](C)[C@H](O)[C@@H](O)[C@H]5O)[C@@H](O)[C@H](O)[C@H]4O)cc3O2)cc1OC | inactive | inactive | inactive | inactive | inactive | inactive | inactive
32 | c1cnc2c(c1)ccc1cccnc12 | inactive | 4.37 µM (active) and 6.11 µM (active) and 9.69 µM (active) | 978 nM (active) and 1.37 µM (active) and inactive | inactive | 2.76 µM (active) and 10.9 µM (active) and 24.3 µM (active) | – | 10.1 µM (active) and 8.94 µM (active) and 10 µM (active)

Source: PubChem BioAssay (Tox21)
